40 compounds from the supplement of paper PMC11219838 can be followed below.

Values without a mark were called inactive.

This experiment concerns Caenorhabditis elegans dauer (daf-2(e1370)). In words: proportion of mobile C. elegans dauer larvae relative to DMSO control (fraction of DMSO control); higher = more viable, less nematicidal, active = 0.63 or less; extreme values may be limits of the assay. To be noted: 60 µM; 5 days; temperature: 20 °C. The procedure:
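DODA library (846 commercial 1,3,4- and 1,2,4-oxadiazole compounds plus commercial nematicide controls) screened at a single dose of 60 µM (0.6% DMSO) in 96-well plates, two biological replicates. Read-outs: C. elegans N2 L1 survival/reproduction score at day 6, 20 °C (0: 0-10 worms, 1: 11-20, 2: 21-50, 3: >50, 4: overgrown/starved). C. elegans daf-2 dauer, D. dipsaci and M. hapla J2 mobility at day 5, 20 °C, and P. penetrans mobility at day 5, 20 °C, each relative to DMSO controls. M. hapla egg hatching at day 12, 25 °C, relative to the mean of 8 DMSO wells on the same plate.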
`Clc1ccc(OCc2nc(-c3ccncc3)no2)cc1`: the “proportion of mobile C. elegans dauer larvae” value (shortened to “proportion”) is 0.645.
Then `Cc1ccc(NC(=O)CSc2nnc(-c3ccccc3)o2)c(C)c1`, with 1; and `O=C(CSc1nnc(-c2ccc(Cl)cc2)o1)NCc1ccccc1`, with 1; and `Cc1cccc(-c2noc(COc3ccccc3Cl)n2)c1`, with 1.
In the case of `Fc1ccc(OCc2nc(-c3ccc(Br)cc3)no2)cc1`, the “proportion” value is 1.
On to `O=C(CSc1nnc(-c2ccccc2)o1)Nc1ccccc1C(F)(F)F`, for which the “proportion” value was 1.
`Clc1ccccc1-c1nc(-c2ccc3c(c2)OCO3)no1`: the “proportion” value was 1.
As for `O=C(CSc1nnc(-c2cccnc2)o1)c1ccc(Br)cc1`, the “proportion” value was 1.
In the case of `Cc1ccc(OC(C)c2nc(-c3cccnc3)no2)cc1` (stereo not given), the “proportion” value is 1.
On to `Clc1ccc(-c2nc(C3CCCCC3)no2)cc1`, for which the “proportion” value was 1.
For the compound `Cc1cc(OC(C)c2nc(-c3cccnc3)no2)ccc1Cl` (stereo not given), the “proportion” value was 1.
As to `COc1ccc(-c2noc(COc3ccc(C)cc3C)n2)cc1`, the “proportion” value is 1.
With `Cc1ccc(-c2noc(-c3ccco3)n2)s1`, the “proportion” value was 0.812.
Consider `CNC(=O)c1ccccc1-c1nc(-c2ccc(F)cc2)no1`, for which the “proportion” value was 1.
Take `N#Cc1ccc(OCc2nc(-c3cccs3)no2)cc1`: the “proportion” value is 1.
For the compound `Brc1cccc(-c2nc(-c3ccccc3)no2)c1`, the “proportion” value was 1.
As for `CC(C)(C)c1ccc(-c2nnc(SCC(=O)c3ccc(F)cc3)o2)cc1`, the “proportion” value was 1.
For `Cc1ccc(OCc2nc(-c3cccnc3)no2)cc1C`, the “proportion” value was 1.
Next, `COC(=O)c1ccc(Cl)c(NC(=O)CSc2nnc(-c3ccc(Cl)cc3)o2)c1`: 1; `COc1ccc(NC(=O)CSc2nnc(-c3ccccc3)o2)cc1`: 1; `CCOC(=O)c1sc(NC(=O)CSc2nnc(-c3ccc(Cl)cc3)o2)c(C#N)c1C`: 1.
Then `COc1cccc(-c2noc(COc3ccc(C)cc3C)n2)c1`, with 1; and `CCSc1nnc(-c2ccc(Cl)cc2Cl)o1`, with 0 (active); and `Brc1cccc(-c2nc(-c3ccncc3)no2)c1`, with 1.
Next, `CCOC(=O)c1ccc(OCc2nc(-c3cccs3)no2)cc1`: 1.
With `Cc1ccc(NC(=O)CSc2nnc(-c3ccco3)o2)cc1Br`, the “proportion” value was 1.
With `O=C(NCCc1ccccc1)c1ccccc1-c1nc(-c2ccccc2Cl)no1`, the “proportion” value is 1.
Turning to `COc1ccc(-c2noc(-c3ccccc3C)n2)cc1`, the “proportion” value was 0.533 (active).
Take `Cc1cccc(C)c1NC(=O)CSc1nnc(-c2ccncc2)o1`: the “proportion” value is 1.
Regarding `Cc1ccc(-c2nnc(SCC(=O)Nc3nccs3)o2)cc1`, the “proportion” value was 1.
Turning to `CCOc1nc(-c2ccccc2)ccc1-c1noc(CC)n1`, the “proportion” value is 1.
In the case of `COc1ccc(OC(C)c2nc(-c3cccnc3)no2)cc1` (stereo not given), the “proportion” value was 1.
Then `Cc1cc(OCc2nc(-c3cccnc3)no2)cc(C)c1Br`, with 1.
As to `Clc1cccc(OCc2nc(-c3cccs3)no2)c1`, the “proportion” value was 0.5 (active).
Next, `CCn1c(SCc2nc(-c3ccccc3)no2)nc2ccccc21`: 1.
Next, `Brc1ccc(-c2noc(-c3ccco3)n2)o1`: 0.391 (active); `COc1ccc(-c2nnc(SCC(=O)N3CC(C)CC(C)C3)o2)cc1` (stereo not given): 1.
Next, `O=C(CSc1nnc(-c2ccco2)o1)c1ccccc1`: 1; `Clc1ccc(OCc2nc(-c3ccccc3)no2)c(Br)c1`: 1.
Consider `Cc1ccc(C)c(-c2nc(-c3ccncc3)no2)c1`, for which the “proportion” value is 0.385 (active).
